TDP1 cell CPT – DT40-hTDP1 cell growth loss with CPT; chicken DT40 Tdp1-/-;hTDP1 cells + 20 nM CPT, ATP luminescence, 48 h; Potency, µM (top dose mostly 46.2 µM), for the others: at the top dose activity change, negative = growth inhibition, usual class: inhibitors; 420,000 tested, 12% active; AID 686979; further: potency means the concentration at half of the fitted maximal effect; on the % scale 0 is the no-effect control and ±100 the full control effect; nearly all actives have a fitted effect of over 55% in size
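Chicken DT40 Tdp1-/- cells complemented with human TDP1, 400 cells/well, exposed to compounds plus 20 nM camptothecin for at least 48 h at 37 C; viability read as ATP content by CellTiter-Glo luminescence.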
IL1B secr inh – blocks inflammasome-driven IL-1 beta release | activity change, % at 57.5 µM | THP-1 LPS/ATP IL-1B secretion, AlphaLISA, 16 h; stronger effect = lower value | AID 743279 | 360,000 tested, 4.7% active; in the data active means activity change below about -50%; inconclusive means mostly about -30% to -49%; further: on the % scale 0 is the no-effect control and ±100 the full control effect
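Secreted IL-1B measured by AlphaLISA bead assay after 16 h compound exposure of THP-1 cells; compounds (final up to 57.5 uM) added 1 h before LPS (250 ng/mL) and ATP (1.25 mM) stimulation; lower signal means less secretion.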
TDP1 cell noCPT – qHTS for Inhibitors of human tyrosyl-DNA phosphodiesterase 1 (TDP1): qHTS in cells in absence of CPT; DT40 Tdp1-/- hTDP1 cells, no CPT, ATP luminescence, 48 h; Potency, µM (doses to about 46.2 µM), for inactives: at the top dose activity change, negative = growth inhibition, actives largely listed as inhibitors; 420,000 tested, 15% active; AID 686978, 2013; further: potency means the concentration at half of the fitted maximal effect; on the % scale 0 is the no-effect control and ±100 the full control effect; nearly all actives have a fitted effect of over 55% in size
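Chicken DT40 Tdp1-/- cells complemented with human TDP1, screened without camptothecin (DMSO vehicle only), 400 cells/well. Compounds pin-transferred, cells incubated at 37 °C for at least 48 hr. Growth read as ATP-dependent luminescence (CellTiter-Glo, 30 min at RT).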
TDP1 inh – inhibitors of human tyrosyl-DNA phosphodiesterase TDP1; Q9NUW8; recombinant TDP1, AlphaScreen DNA substrate cleavage; Potency, µM (top dose mostly 130 µM), for the others: at the highest dose activity change, negative = inhibition, usual class: inhibitors; 350,000 tested, 0.28% active; AID 485290; further: potency means the concentration at half of the fitted maximal effect; on the % scale 0 is the no-effect control and ±100 the full control effect; nearly all actives have a fitted effect of over 40% in size
Target sequence (Q9NUW8 whole entry, looked up): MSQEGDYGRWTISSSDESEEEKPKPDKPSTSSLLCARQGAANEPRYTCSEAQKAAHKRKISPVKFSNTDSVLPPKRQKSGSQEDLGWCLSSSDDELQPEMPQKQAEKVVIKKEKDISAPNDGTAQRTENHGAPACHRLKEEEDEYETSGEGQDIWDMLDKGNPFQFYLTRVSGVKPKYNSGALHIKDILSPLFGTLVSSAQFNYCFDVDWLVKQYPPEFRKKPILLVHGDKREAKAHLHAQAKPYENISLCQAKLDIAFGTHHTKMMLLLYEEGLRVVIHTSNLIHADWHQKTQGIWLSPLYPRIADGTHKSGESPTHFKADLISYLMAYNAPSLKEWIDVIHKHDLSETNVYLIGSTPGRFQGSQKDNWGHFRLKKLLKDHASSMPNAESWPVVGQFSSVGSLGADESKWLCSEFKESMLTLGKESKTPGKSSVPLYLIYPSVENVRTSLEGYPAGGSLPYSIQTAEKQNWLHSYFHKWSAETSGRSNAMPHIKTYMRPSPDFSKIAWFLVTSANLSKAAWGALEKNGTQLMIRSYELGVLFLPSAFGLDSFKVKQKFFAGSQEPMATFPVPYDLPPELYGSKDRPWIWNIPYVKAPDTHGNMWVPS
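Compounds were preincubated with Tdp1 (1 nM final) for 15 min at room temperature before substrate (15 nM final) started a 5 min reaction; beads (10 ug/ml final) were then added for 10 min before AlphaScreen detection.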
TGFb inhibitor – blocks TGF-b signaling | 410,000 tested, 1.2% active | Potency, µM (series often up to 46.1 µM), without a hit: at the highest dose activity, negative = inhibition, usual class: inhibitors | AID 588855 | HepG2 CAGA-GFP TGF-b/SMAD3 reporter, GFP fluorescence, 18 h; TGF-beta stimulated, 500 pg/mL final; further: potency means the concentration at half of the fitted maximal effect; on the % scale 0 is the no-effect control and ±100 the full control effect; nearly all actives have a fitted effect of over 65% in size
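HEPG2 CAGA-GFP cells (1000/well, DMEM with 1% FBS) were pre-incubated 2 h at 37 degrees C, given compound by pin tool, then stimulated with TGF-beta at 500 pg/mL final for 18 h before per-cell GFP fluorescence imaging.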
HepG2 viability – counter-screen for TGF-b inhibitors: cytotoxicity in HepG2 cells; Potency, µM (series often up to 46.1 µM), without a hit: top-dose activity change, negative = cytotoxicity, usual class: cytotoxic; 410,000 tested, 0.76% active; HepG2 CAGA-GFP viability, ATP luminescence, 18 h; further: potency means the concentration at half of the fitted maximal effect
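CellTiter-Glo luminescence gave cytotoxicity after 18 hours at 37 degrees C. The cells were HepG2 CAGA-GFP in 1% FBS DMEM, stimulated with 500 pg/mL TGF-beta after compound addition. %Activity was normalised to no-cell wells (complete cell-killing) and DMSO (no toxicity), and curves were fitted and classified.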
* hit, by the source's call; i = inactive; ? = inconclusive; . = no result given; [ ] = another dose, or the depositor's remark. In the library only some 18% were active in any assay of this set; here they are far more common. Unless noted, the call rests on the fitted dose curve; in most records, active means well fitted curve in the direction sought with a large enough effect; inconclusive means small, poorly fitted or top-dose-only effect, or another doubt; inactive means no such curve, though single readings can be large; an effect the other way counts as inactive or inconclusive.

SMILES	TDP1 cell CPT	IL1B secr inh	TDP1 cell noCPT	TDP1 inh	TGFb inhibitor	HepG2 viability
COc1ccc(C(=O)C2CCCN(C(=O)c3cccc(Cn4cccn4)c3)C2)cc1F (stereo not drawn)	?	-16.6	?	4.6%	-26.6%	-25.8%
COc1ccc(CN2CCC[C@]3(N[C@H](c4ccc(C(F)(F)F)cc4)[C@@H]4C(=O)N(Cc5ccccc5)C(=O)[C@@H]43)C2=O)cc1	?	-16.0	?	.	-3.6%	-30.0%
O=C1[C@H]2[C@H]3[C@H](O)[C@H](O)C/C(=N/OCc4ccccc4)[C@@H]3CC[C@@H]2C(=O)N1C1CCCCC1	.	.	.	3.7%[21 µM]	.	.
CC(C)CCn1cnc2c(oc3nc4c(cc32)CCCC4)c1=O	?	?	20.6µM*	0.0%	-12.0%	-7.2%
COC(=O)c1ccc2nc(C3CCCCC3)c(CC(C)(C)C)n2c1	?	64.7	?	.	?	10µM*
O=C(N[C@H]1C/C=C\C[C@@H](CC(=O)N(CCO)Cc2ccccc2)C(=O)NC[C@H](c2ccccc2)OC1=O)OCC1c2ccccc2-c2ccccc21	3.66µM*	13.7	4.11µM*	-3.2%	?	-82.5%
COc1cc(NC(=O)CSc2nnc3c(n2)[nH]c2ccc(OC)cc23)cc(OC)c1	-20.7%	.	-22.5%	.	.	.
CN(C)c1ccc(C(=O)/C=C/c2ccco2)cc1	14.6µM*	-100.9*	?	0.0%	-6.1%	-27.2%
Cc1noc(C)c1-c1ccc2ncnc(NCc3cccnc3)c2c1	9.2µM*	.	?	.	.	.
O=C(C1CCN(S(=O)(=O)c2cccc3nonc23)CC1)N1CCN(c2ccccc2F)CC1	?	.	?	1.5%	?	-25.0%
O=C1NC[C@H](Cc2ccccc2)N(C[C@H]2CCCN2C[C@H](Cc2ccccc2)N2C[C@H](Cc3ccc(O)cc3)N(CC3CCCCCC3)C(=O)C2=O)C1=O	?	0.0	?	.	?	3.0%
N#Cc1ccccc1OCC(=O)N(Cc1nnc(-c2ccccc2Cl)o1)C1CC1	?	0.5	16.4µM*	-4.9%	18.3%	11.0%
CC1(C(=O)O)CCCN1C(=O)c1ccc(Cl)cc1Cl (stereo not drawn)	?	3.2	3.8%	.	0.0%	-4.4%
O=C(NCCN1CCC(n2c(=O)[nH]c3ccccc32)CC1)c1cc(F)cc(F)c1	-10.0%	-53.0*	-29.7%	.	.	.
COC(=O)[C@@H]1C[C@@]2(O)[C@H](O)[C@H](O)[C@H](O)C[C@H]2N1Cc1c(F)cccc1Cl	.	.	.	-4.5%	.	.
COc1ccc2cc3cc(C(=O)N4CCN(Cc5ccc6c(c5)OCO6)CC4)oc3nc2c1	?	-65.3*	?	5.2%	6.3%	-24.5%
COC(=O)c1ccc(C2C(C#N)=C(C)NC3=C2C(=O)CC(C)(C)C3)cc1 (stereo not drawn)	-22.0%	23.0	-20.5%	3.1%	5.3%	13.4%
CCS(=O)(=O)c1nc2ccccc2n1Cc1ccccc1Cl	?	?	?	-1.1%	-15.2%	-29.3%
COc1ccc(S(=O)(=O)NCCc2sc(-c3cccc(C)c3)nc2C)cc1	.	.	.	0.0%	?	-17.3%
COc1ccc2c(c1)N(C[C@@H](C)CN(C)C)c1ccccc1S2	.	.	.	13.3%[21 µM]	.	.
CCCc1nc(SCC(=O)Nc2nnc(SCC)s2)c2c(=O)n(C)c(=O)n(C)c2n1	4.11µM*	26.7	2.91µM*	.	0.1%	-4.8%
Cc1nn(CCCC(=O)NCc2ccco2)c(=O)c2nn(-c3ccccc3)c(C)c12	0.5%	-8.2	-9.4%	0.2%	-1.1%	0.2%
CCOc1ccc(-n2nc(CO)c(C(=O)NCc3cccs3)n2)cc1	?	.	16.4µM*	-2.3%	0.0%	-21.6%
CCOC(=O)N(O)c1ccc(C=Cc2ccccc2)cc1	11.6µM*	?	14.6µM*	.	?	-37.3%
COc1ccc(-c2ccccc2C2C3C=CCCC3(C)C(=O)N2Cc2ccccc2)cc1 (stereo not drawn)	.	.	.	10.3%	?	-50.1%
SMILES	TDP1 cell CPT	IL1B secr inh	TDP1 cell noCPT	TDP1 inh	TGFb inhibitor	HepG2 viability
COc1ccc(NC(=O)c2cc(-c3ccc(F)cc3C)n[nH]2)cc1OC	-19.4%	?	?	.	1.6%	-8.1%
CCc1cccc(-n2nnc(S(=O)(=O)c3ccc(OC)cc3)c2C)c1	-19.0%	.	?	-3.5%	?	-59.8%
COc1ccc(NS(=O)(=O)c2ccc3c(c2)OCCO3)cc1OC	7.31µM*	-0.9	5.8µM*	.	-10.2%	-40.7%
CN(C)c1ncc2nc(CCc3ccccc3)c(=O)n(Cc3cccs3)c2n1	?	.	16.4µM*	.	.	.
Nc1ccc2c(c1)C(=O)c1ccc(N)cc1-2	3.1%	-76.0*	-22.3%	.	0.0%	-7.5%
O=C1CCC(C(=O)Nc2cccc(S(=O)(=O)N3CCOCC3)c2)N1 (stereo not drawn)	-1.3%	-11.8	2.9%	4.7%	-7.5%	-5.6%
c1cc(SSc2ccncc2)ccn1	?	?	16.4µM*	.	-11.8%	0.8%
COc1cc(C(=O)NCC(c2cccs2)N2CCOCC2)cc(OC)c1OC (stereo not drawn)	-9.7%	9.2	-25.9%	-4.0%	0.9%	0.0%
COc1ccccc1CNC(=O)CCC1N=C2c3ccccc3N=C(SCC(=O)NCCc3ccc(OC)c(OC)c3)N2C1=O (stereo not drawn)	18.4µM*	.	?	-0.5%	-6.3%	-34.4%
Cc1ccccc1OCc1nc(-c2ccc(NC(=O)c3ccco3)cc2)no1	?	0.0	23.1µM*	7.3%	-0.8%	-24.2%
CCOC(=O)C1Cn2c(nc3c(c2=O)C(C)(C)Cc2ccccc2-3)S1 (stereo not drawn)	-13.3%	-3.4	15.8µM*	-4.0%	-12.8%	-0.8%
COc1ccc(NS(=O)(=O)c2ccc(-n3cnnn3)cc2)cc1OC	16.4µM*	17.0	9.2µM*	4.8%	-9.7%	-1.8%
O=C1/C(=C/N(C(=O)c2ccco2)c2ccc(Br)cc2)Sc2ccccc21	?	-13.8	14.6µM*	3.1%	-10.6%	-54.5%
Cc1ccc(OCc2cc(C(=O)N(C)Cc3cc(C4CC4)n[nH]3)no2)cc1C	?	2.6	23.1µM*	6.8%	?	-39.4%
COc1ccc(CNC(=O)c2sc(=O)n(Cc3ccc(C)cc3)c2C)cc1	?	?	?	.	-10.5%	-0.3%
O=C(OCC#CCSc1nnc(-c2cccc3ccccc23)o1)c1sc2ccccc2c1Cl	.	.	.	-2.1%	.	.
